# Among all 65,000 compounds or so, about 45 (0.07%) were called active. These entries were drawn from the full list. Unmarked numbers belong to inactive results. Calls come from the whole dose curve.
# Test system: Schistosoma mansoni peroxiredoxin 2 (Prx2)
# Assay: Schistosoma Mansoni Peroxiredoxins (Prx2)
# Conditions: S. mansoni Prx2 activity coupled to TGR/GSH (TGR is thioredoxin glutathione reductase), NADPH fluorescence loss, qHTS
# From the text: NIH Molecular Libraries Screening Centers Network [MLSCN]
# NIH Chemical Genomics Center [NCGC]
# David Williams [Illinois State University]
# Schistosoma mansoni, a causative agent of schistosomiasis, resides in the bloodstream of their host up to 30 years without being eliminated by the host immune attack. One proposed survival mechanism is the production of an antioxidant "firewall" that neutralizes the oxidative assault of the host's immune attack. Schistosoma mansoni peroxiredoxins (Prx) are important parasite antioxidant proteins that play a crucial role in redox balance mechanisms. […] First, the proteins are essential for the parasite survival. […] Third, the protein(s) is amenable for study at the molecular level and can be produced in bacteria in large quantities, in soluble and active form. Inhibition of Prx activity was screened in a coupled-enzyme format with reducing equivalents being transferred from NADPH to […] intermediate via thioredoxin/glutathione reductase (TGR)-catalyzed reaction, then from thioredoxin to hydrogen peroxide via Prx-catalyzed electron transfer. A decrease in the fluorescence intensity of NADPH was used to measure the enzyme activity. Purified S. mansoni TGR and Prx were provided by Professor David L. Williams, Illinois State University.
# NCGC Assay Protocol Summary:
# 100 mM phosphate buffer, pH 7.4, 10 mM EDTA, 0.01% Tween-20.
# 100 uM NADPH/25 nM TGR/700 uM GSH/50 nM Prx2 mixture in columns 1, 2, 5-48. Titration of control potassium antimonyl tartrate (PAT, from 1 mM, then 1:5) pin-transferred to lower half of column 2. Column 1 and upper half of column 2 are neutral (100% activity).
# Three uL of reagents were dispensed to 1536-well Greiner black plates. Compounds and controls (20 nL) were transferred via Kalypsys PinTool. The plates were incubated for 15 min at room temperature, and then a 1 uL aliquot of 400 uM NADPH/700 uM GSH was added, immediately followed by a 1uL aliquot of 2.5 mM H2O2 (to start the reaction). The plate was transferred to ViewLux (Perkin-Elmer) High-throughput CCD imager where kinetic measurements (every 30 sec, for a total of 8 min) of NADPH fluorescence were taken using 365 nm excitation/450 nm emission filter set. During dispense, enzyme-containing reagent bottles were kept submerged into 4 deg C water bath to minimize degradation.
# Keywords: NIH Roadmap, MLSCN, MLI, MLSMR, David Williams, Peroxyredoxin, Schistosoma mansoni, prx2, prx, , qHTS, NCGC
# Potency is the fitted concentration of half-maximal effect.
row,SMILES,Potency [µM]
1,Oc1ccc2ccccc2c1C=NCc1c(O)ccc2ccccc12,> 57
2,CC(C)(O)[C@H]1[C@H]2OC(=O)[C@@H]1[C@]1(O)C[C@H]3O[C@]34C(=O)O[C@H]2[C@]14C,> 25.6
3,CC(C)[C@H](CO)Nc1nc(Nc2cc(N)cc(Cl)c2)c2ncn(C(C)C)c2n1,> 57
4,O=c1[nH]c(=O)n([C@H]2C[C@H](O)[C@H](CO)O2)cc1Br,> 57
5,COc1cccc(Cn2c(=O)c(CCc3ccccc3)nc3cnc(N(C)C)nc32)c1,> 11.4
6,COc1ccccc1CNc1ncncc1-c1cccnc1,> 57
7,COc1ccc(NC(=O)N2CC3(CCN(C(C)=O)CC3)C2)cc1,> 57
8,Cc1ccccc1-c1nc(N(C)Cc2ccco2)c2ccccc2n1,> 57
9,O=C(c1cc(C(F)(F)F)cc(C(F)(F)F)c1)N1CCC2(CCCN(Cc3ccncc3)C2)CC1,> 57
10,C[C@H](CCC(=O)NCC(=O)O)[C@H]1CC[C@H]2[C@H]3[C@@H](C[C@@H](O)[C@]12C)[C@]1(C)CC[C@H](O)C[C@@H]1C[C@@H]3O,> 57
11,Cc1nc2cnc(Nc3ccccc3)nc2n(C[C@H]2CCCO2)c1=O,> 57
12,CC[N+](C)(CC)CCC[n+]1c(-c2ccccc2)c2cc(N)ccc2c2ccc(N)cc21,> 57
13,NCC[Se][Se]CCN,> 57
14,CCCC[C@H]1C(=O)N(c2ccccc2)N(c2ccc(O)cc2)C1=O,> 57
15,FC(F)(F)c1ccccc1-c1cc(NCc2ccccc2)ncn1,> 57
16,O=C(Nc1cccc(F)c1)N1CC2(CCN(C(=O)c3cnccn3)CC2)C1,> 57
17,COCCn1c(=O)c(CCc2ccccc2)nc2cncnc21,> 57
18,O=C(c1cnccn1)N1CCC2(CCCN(Cc3ccccc3)C2)CC1,> 57
19,COc1ccc(-c2nc3cnc(Oc4ccccc4)nc3n(Cc3cccs3)c2=O)cc1,> 57
20,COCCn1c(=O)c(-c2cccs2)nc2cncnc21,> 57
21,Cc1noc(C)c1-c1nccc(N2CCOCC2)n1,> 57

row,SMILES,Potency [µM]
1,O=C(c1cc(C(F)(F)F)cc(C(F)(F)F)c1)N1CCC2(CCCN(c3ccccn3)C2)CC1,> 57
2,C/C=C1\C(=O)C[C@@H]2[C@@H]3CCC4=CC(=O)CC[C@@]4(C)[C@H]3CC[C@@]12C,> 57
3,CS(=O)(=O)N1CCC[C@@]2(CCN(c3ccncc3)C2)C1,> 57
4,CCS(=O)(=O)N(C)[C@@H]1c2cc(C#N)ccc2OC(C)(C)[C@H]1O,> 57
5,O=C(c1ccco1)N1CCC[C@@]2(CCN(Cc3nccs3)C2)C1,> 57
6,COC(=O)[C@@]1(Cc2ccc(F)cc2)[C@H]2c3cc(C(=O)N4CCCC4)n(C[C@H](O)CO)c3C[C@H]2CN1C(=O)c1ccccc1,> 57
7,Cc1nc2cnc(Nc3ccccc3)nc2n(Cc2ccc(F)cc2)c1=O,> 57
8,O=C(c1cccc(F)c1)N1CCC2(CC1)CCN(c1ccccc1)CC2,> 57
9,Cc1nc2cnc(Oc3cccc(Cl)c3)nc2n(C2CC2)c1=O,> 57
10,NC[C@@H]1O[C@H](O[C@@H]2[C@H](O[C@@H]3O[C@H](CO)[C@@H](COC[C@H]4O[C@@H](CN)[C@@H](O)[C@@H](O)[C@@H]4N)[C@@H]3O)[C@@H](O)[C@@H](N)C[C@H]2N)[C@@H](N)[C@H](O)[C@@H]1O,> 57
11,CC(C)(C)NCC[C@@H](O)c1cc(C(F)(F)F)nc2c(C(F)(F)F)cccc12,> 57
12,CCNCCCNCCCNCCCNCC,> 57
13,COCC(=O)N1CCC2(CCCN(c3ccccc3)C2)CC1,> 57
14,c1cncc(-c2nc(N3CCNCC3)c3ccccc3n2)c1,> 57
15,c1ccc(CCN2CCN=C2Cc2ccccc2)cc1,> 57
16,COC(=O)[C@@]1(Cc2ccccc2)[C@H]2c3cc(C(=O)N4CCCC4)n(Cc4ccc(C)o4)c3C[C@H]2CN1C(=O)c1ccccc1,> 57
17,Cc1nc2cnc(N3CCNCC3)nc2n(Cc2ccc(F)cc2)c1=O,> 57
18,COC(=O)[C@H](C)[C@H]1C[C@]1(C)[C@H](NC(=O)OCc1ccccc1)c1ccccc1,> 57
19,O=c1c(-c2ccc(F)cc2)nc2cnc(N3CCNCC3)nc2n1Cc1cccs1,> 11.4
20,CCC[C@@H]1C[C@@]1(CCC)C(NS(=O)(=O)c1cccc2cccnc12)c1ccc(Cl)cc1 (some centres not stated),> 57
21,NS(=O)(=O)c1cc(C(=O)O)c(Cl)c([N+](=O)[O-])c1Cl,> 57

row,SMILES,Potency [µM]
1,O=c1[nH]c(=O)c2nc3ccccc3nc2[nH]1,> 57
2,N#Cc1ccc(CN2CCCC3(CCN(C(=O)c4ccco4)CC3)C2)cc1,> 57
3,CC(=O)N1CCC2(CCCN(Cc3ccccc3)C2)CC1,> 57
4,CN1[C@H]2CC(OC(=O)[C@@H](CO)c3ccccc3)C[C@H]1[C@H]1O[C@H]12 (some centres not stated),> 57
5,COc1ccc2nccc(C(=O)O)c2c1,> 25.6
6,CN(Cc1ccco1)c1cc(-c2ccccc2C(F)(F)F)ncn1,> 57
7,COc1ccc(-c2nc3cnc(N(C)C)nc3n(Cc3cccs3)c2=O)cc1,> 57
8,Cn1cccc1C(=O)N1CCC2(CC1)CN(c1cccc(-c3ccccc3)c1)C2,> 57
9,O=C(c1ccc([N+](=O)[O-])cc1)[C@@H](Br)[C@@H](Br)c1ccnc2ccccc12,> 57
10,CCCN(C/C=C\I)[C@@H]1CCc2cccc(O)c2C1,> 57
11,O=C(c1ccncc1)N1CCC2(CCCN(C(c3ccccc3)c3ccccc3)C2)CC1,> 57
12,Nc1nc(N)c2[nH]c(CNc3ccc(C(=O)O)cc3)nc2n1,> 57
13,COc1ccccc1CCn1c(=O)c(-c2cn(C)c3ccccc23)nc2cncnc21,> 57
14,Cc1cc(N2CCCCC2)nc2ccc(Cc3ccc4nc(N5CCCCC5)cc(C)c4c3)cc12,> 11.4
15,CC(C)C[C@@H](CC(=O)N[C@@H](CCC(=O)O)CC(=O)O)NC(=O)[C@@H]1CCCC[C@H]1NC(=O)C[C@@H](NC(=O)C[C@H](CO)NC(=O)[C@@H]1CCCC[C@H]1N)C(C)C,> 25.6
16,O=c1c(CCc2ccccc2)nc2cnc(N3CCNCC3)nc2n1Cc1cccs1,> 57
17,CS(=O)(=O)N1CCC2(CCN(c3ccncc3)CC2)CC1,> 57
18,N[C@H](C(=O)O)c1ccc(C(=O)O)c(O)c1,> 57
19,Cc1cc(OCC(=O)O)c(Cl)cc1Cl,> 57
20,CC(C)NC(=O)N1CC[C@@]2(CCCN(C(=O)c3cccc(F)c3)C2)C1,> 57
21,Cn1c(=S)c2[nH]c(SCCCc3ccccc3)nc2n(C)c1=O,> 57

row,SMILES,Potency [µM]
1,CN1CCC2(CC1)CCN(S(=O)(=O)c1ccccc1)CC2,> 57
2,Cc1cc2c(cc1C)NC1=C(N2)O[C@H](c2c[nH]c3ccc(COc4ccccc4)cc23)C1=O,> 57
3,O=c1c(-c2cc(F)cc(F)c2)nc2cnc(Oc3ccccc3)nc2n1C[C@H]1CCCO1,> 11.4
4,FC(F)(F)c1ccccc1-c1nc(-n2ccnc2)c2ccccc2n1,> 57
5,O=C(O)c1ccc(C(=O)O)c2c(C(=O)O)ccc(C(=O)O)c12,> 57
6,COc1ccccc1CNc1ncnc2ccc(-c3c(C)noc3C)cc12,> 57
7,CC(C)c1ccc2c([Si](C)(C)C)c3c(nc2c1)-c1cccc(=O)n1C3,> 57
8,COc1ccc2[nH]c3cc4c(=O)c5cc(OC)ccc5[nH]c4cc3c(=O)c2c1,> 57
9,Cc1cccc(CNc2ccnc(-c3cccnc3)n2)c1,> 57
10,C[C@@H](C(=O)Nc1ccc2ccccc2c1)[C@@H]1C[C@@]1(C)[C@@H](NC(=O)c1cccnc1)c1ccccc1,> 57
11,CCNc1ncc2ncc(=O)n(Cc3cccc(OC)c3)c2n1,> 57
12,Cc1c(C)c2c(c(C)c1O)CC[C@@](C)(CN1CCN(c3cc(N4CCCC4)nc(N4CCCC4)n3)CC1)O2,> 25.6
13,CN(C)C(=O)c1ccc(-c2cncnc2NC2CCNCC2)cc1,> 57
14,COc1ccc(Br)c2c1C[C@H](C(=O)O)CC2,> 57
15,COC(=O)[C@@H]1[C@H]2C[C@H]3c4[nH]c5cc(OC)ccc5c4CCN3C[C@@H]2C[C@@H](OC(=O)c2cc(OC)c(OC)c(OC)c2)[C@@H]1OC,> 57
16,O=C(c1ccc(F)cc1)C1CCN(CCCCc2ccccc2)CC1,> 57
17,Cc1ccnc(N)c1,> 25.6
18,COc1ccccc1CNc1cc(-c2ccccc2CN(C)C)ncn1,> 57
19,O=C(NCc1ccccc1)[C@H]1C[C@@H]1[C@H](NP(=O)(c1ccccc1)c1ccccc1)c1ccccc1,> 57
